Data taken from PubChem BioAssay (NCATS).
Inconclusive results are not listed. Activity calls are given as the source filed them. Calls come from the whole dose curve; as a rule, active = well fitted curve in the direction sought with a large enough effect; inconclusive = small, poorly fitted or top-dose-only effect, or another doubt; inactive = no such curve, though single readings can be large; an effect the other way counts as inactive or inconclusive.

How the values were obtained:
[1] = system: HaCat; experiment: Cytotoxic Profiling of Annotated Libraries Using Quantitative High-Throughput Screening (AID 1296008); conditions: Five cell lines viability, CellTiter-Glo ATP luminescence, 48-72 h; max response: active compounds read low; note: nearly all actives have a fitted effect of over 60% in size
Summary of the method: (§1)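 Cytotoxicity was measured as CellTiter-Glo ATP luminescence, read after 10 min at room temperature. Compound treatment of the cells lasted 48 or 72 hr at 37 degrees Celsius in a qHTS format.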

[2] = system: KB-3-1; experiment: as above; conditions: Five cell lines viability, CellTiter-Glo ATP luminescence, 48-72 h; max response: active compounds read low
Summary of the method: as §1

[3] = system: NIH3T3; experiment: as above; conditions: Five cell lines viability, CellTiter-Glo ATP luminescence, 48-72 h; max response: active compounds read low
Summary of the method: as §1

[4] = system: C33A; experiment: Primary qHTS to identify gynecologic anti-cancer compounds using libraries of approved drugs and bioactive compounds (AID 1345084); conditions: Gynecologic cancer cell panel viability, ATPlite luminescence, 48 h; series mostly up to 57.5 µM; note: nearly all actives have a fitted effect of over 55% in size
Summary of the method: (§2)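 48 h compound exposure at 37 C, 5% CO2; five-point qHTS. ATPlite luminescence readout of cell ATP.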

[5] = system: CAOV3; experiment: as above; conditions: Gynecologic cancer cell panel viability, ATPlite luminescence, 48 h; series mostly up to 57.5 µM
Summary of the method: as §2

[6] = system: CASKI; experiment: as above; conditions: Gynecologic cancer cell panel viability, ATPlite luminescence, 48 h; series mostly up to 57.5 µM
Summary of the method: as §2

[7] = system: Es-2; experiment: as above; conditions: Gynecologic cancer cell panel viability, ATPlite luminescence, 48 h; series mostly up to 57.5 µM
Summary of the method: as §2

[8] = system: HeLa; experiment: as above; conditions: Gynecologic cancer cell panel viability, ATPlite luminescence, 48 h; series mostly up to 57.5 µM
Summary of the method: as §2

[9] = system: Hek293T; experiment: as above; conditions: Gynecologic cancer cell panel viability, ATPlite luminescence, 48 h, control line for the selectivity index; series mostly up to 57.5 µM
Summary of the method: as §2

[10] = system: JEG-3; experiment: as above; conditions: Gynecologic cancer cell panel viability, ATPlite luminescence, 48 h; series mostly up to 57.5 µM
Summary of the method: as §2

[11] = system: OV90; experiment: as above; conditions: Gynecologic cancer cell panel viability, ATPlite luminescence, 48 h; series mostly up to 57.5 µM
Summary of the method: as §2
% is set by controls: 0 for no effect and ±100 for the full control effect.

CC(C)(C)NCCCNC(=O)c1cccc(Br)c1
inactive: max response [1] 4.1% | max response [2] 6.67% | max response [3] 3.37% | Potency [4] | Potency [5] | Potency [6] | Potency [7] | Potency [8] | Potency [9] | Potency [10] | Potency [11]

C=C(C(=O)O)[C@@H]1CC[C@@]2(C)CC[C@H](O)[C@@]2(C(C)=O)C1
inactive: max response [1] -0.694% | max response [2] 2.3% | max response [3] -3.95% | Potency [4] | Potency [5] | Potency [6] | Potency [7] | Potency [8] | Potency [9] | Potency [10] | Potency [11]

C/C=C/C=C/[C@@H]1O[C@](O)([C@H](CC)C(=O)NC/C=C/C=C(\C)[C@@H](OC)[C@@H](C)C2OC(/C=C/C=C/C=C(\C)C(=O)c3c(O)cc[nH]c3=O)[C@H](O)[C@@H]2O)[C@H](O)[C@H](O)C1(C)C (stereo partly drawn)
inactive: max response [1] -11.5% | max response [2] 2.01% | max response [3] -4.29% | Potency [4] | Potency [5] | Potency [6] | Potency [7] | Potency [8] | Potency [9] | Potency [10] | Potency [11]

C=C(C)C1CC[C@]2(C(=O)O)CC[C@]3(C(=O)O)[C@H](CCC4[C@@]5(C)CC[C@H](O)C(C)(C)C5CC[C@]43C)C12 (stereo partly drawn)
inactive: max response [1] -4.71% | max response [2] -4.13% | max response [3] -12.2% | Potency [4] | Potency [5] | Potency [6] | Potency [7] | Potency [8] | Potency [9] | Potency [10] | Potency [11]

C=CC(C)(C)c1[nH]c2ccccc2c1C[C@@H]1NC(=O)[C@H](Cc2c[nH]c3ccccc23)NC1=O
inactive: max response [1] -3.54% | max response [2] 3.66% | max response [3] 0.0013% | Potency [4] | Potency [5] | Potency [6] | Potency [7] | Potency [8] | Potency [9] | Potency [10] | Potency [11]

CC(=O)OC1C[C@@]2(C)[C@@H](CC[C@@H](C)[C@]23Cc2c(O)cc4c(c2O3)CNC4=O)C(C)(C)[C@@H]1O (stereo partly drawn)
inactive: max response [1] 4.03% | outcome [2] | max response [3] 1.15% | Potency [4] | Potency [5] | Potency [6] | Potency [7] | Potency [8] | Potency [9] | Potency [10] | Potency [11]

CCOc1ccc(NC(=S)N2CCC(C(O)(c3ccccc3)c3ccccc3)CC2)cc1
inactive: max response [1] 1.92% | outcome [2] | max response [3] -1.64% | Potency [4] | Potency [5] | Potency [6] | Potency [7] | Potency [8] | Potency [9] | Potency [10] | Potency [11]

COC1CC(OC2CCC3(C)C(=CCC4C3C(OC(C)=O)C(OC(=O)/C=C/c3ccccc3)C3(C)C(C(C)O)CCC43O)C2)OC(C)C1OC1CC(OC)C(OC2OC(C)C(OC3OC(CO)C(O)C(O)C3O)C(OC)C2O)C(C)O1 (stereo not drawn)
inactive: max response [1] 0.93% | max response [2] -1.59% | max response [3] 0.895% | activity change, negative = cytotoxicity [4] -4.62% [at 6.55 µM] | activity change, negative = cytotoxicity [5] 1.34% [at 6.55 µM] | activity change, negative = cytotoxicity [6] -3.47% [at 6.55 µM] | activity change, negative = cytotoxicity [7] 4.75% [at 6.55 µM] | activity change, negative = cytotoxicity [8] -0.474% [at 6.55 µM] | activity change, negative = cytotoxicity [9] -0.285% [at 6.55 µM] | activity change, negative = cytotoxicity [10] -8.61% [at 6.55 µM] | activity change, negative = cytotoxicity [11] -2.22% [at 6.55 µM]

COC(=O)c1ccc(OC(CO)C(O)c2ccc(O)c(OC)c2)c(OC)c1 (stereo not drawn)
inactive: max response [1] 1.74% | max response [2] -5.47% | max response [3] -1.03% | Potency [4] | Potency [5] | Potency [6] | Potency [7] | Potency [8] | Potency [9] | Potency [10] | Potency [11]

CC1=CC(=O)CC2C1(O)CCC(C)C21CC(c2ccoc2)OC1=O (stereo not drawn)
inactive: max response [1] -50.8% | max response [2] -1.68% | max response [3] -0.573% | Potency [4] | Potency [5] | Potency [6] | Potency [7] | Potency [8] | Potency [9] | Potency [10] | Potency [11]

COC(=O)N[C@H](C(=O)N1[C@@H]2CC[C@@H](C2)[C@H]1c1nc2ccc(-c3ccc4c(c3)C(F)(F)c3cc(-c5cnc([C@@H]6CCC7(CC7)N6C(=O)[C@@H](NC(=O)OC)C(C)C)[nH]5)ccc3-4)cc2[nH]1)C(C)C
inactive: max response [1] -33.1% | max response [2] -8.63% | max response [3] -14.9% | Potency [4] | Potency [5] | Potency [6] | Potency [7] | Potency [8] | Potency [9] | Potency [10] | Potency [11]

CC1=C(C)C(=O)OC(C(C)C2CCC3C4CC=C5CC(OC6OC(COC7OC(CO)C(O)C(O)C7O)C(O)C(O)C6O)CC(O)C5(C)C4CCC23C)C1 (stereo not drawn)
inactive: max response [1] -17.7% | max response [2] 8.05% | max response [3] 3.09% | Potency [4] | Potency [5] | Potency [6] | Potency [7] | Potency [8] | Potency [9] | Potency [10] | Potency [11]

c1ccc(N2CCN(CCc3nn[nH]n3)CC2)cc1
inactive: max response [1] -17.8% | max response [2] 7.49% | max response [3] 1.1% | Potency [4] | Potency [5] | Potency [6] | Potency [7] | Potency [8] | Potency [9] | Potency [10] | Potency [11]
